Activity calls are given as the source filed them. Calls follow the shape of the full dose curve.
target: Muscarinic acetylcholine receptor M1 (Homo sapiens) (UniProt P11229); experiment: Cholinergic receptor muscarinic 1 (CHRM1) small molecule agonists, cell-based qHTS assay (AID 1963589); details: CHRM1-CHO cells, agonist mode, calcium flux fluorescence; series mostly up to 76.8 µM; activation: at the top concentration; also: nearly all actives have a fitted effect of over 35% in size
From the text: National Center for Advancing Translational Sciences [NCATS]
Division of Preclinical Innovation [DPI]
U.S. Environmental Protection Agency [EPA]
National Institutes of Environmental Health Sciences [NIEHS]
National Toxicology Program [NTP]
U.S. Food and Drug Administration [FDA]
The CHRM1 is a muscarinic receptor. This receptor plays a crucial role in learning and memory processes and has long been identified as a promising therapeutic target for the improvement of cognitive decline in Alzheimer's disease (AD). The CHRM1-CHO cell line stably expressing human muscarinic acetylcholine receptor M1 (CHRM1) can be used for screening agonists and antagonists of interactions between CHRM1 and its ligands. The CHRM1-CHO Calcium Flux Assay is a homogeneous fluorescence-based assay for detecting the intracellular calcium level using FDSS kinetic plate reader system.
CHRM1-CHO cells were dispensed at 1000 cells/3uL/well in 1536-well black-clear bottom plates using a Multidrop Dispenser. After the assay plates were incubated at a 37 C/5% CO2 incubator for 18 h, 3 uL of Dye Loading Buffer was transferred to the assay plate by a Flying Reagent Dispenser. The assay plates were incubated at 37 C for 1h. For agonist mode, 23 nL of compounds dissolved in DMSO, positive controls or DMSO only was transferred to the assay plate by a pin tool. […] Each test compound was measured at 15 concentrations in three independent runs.
% is scaled to controls: 0 for no effect and ±100 for the full control effect.

Sequence of Muscarinic acetylcholine receptor M1 (Homo sapiens) (P11229 whole entry, looked up): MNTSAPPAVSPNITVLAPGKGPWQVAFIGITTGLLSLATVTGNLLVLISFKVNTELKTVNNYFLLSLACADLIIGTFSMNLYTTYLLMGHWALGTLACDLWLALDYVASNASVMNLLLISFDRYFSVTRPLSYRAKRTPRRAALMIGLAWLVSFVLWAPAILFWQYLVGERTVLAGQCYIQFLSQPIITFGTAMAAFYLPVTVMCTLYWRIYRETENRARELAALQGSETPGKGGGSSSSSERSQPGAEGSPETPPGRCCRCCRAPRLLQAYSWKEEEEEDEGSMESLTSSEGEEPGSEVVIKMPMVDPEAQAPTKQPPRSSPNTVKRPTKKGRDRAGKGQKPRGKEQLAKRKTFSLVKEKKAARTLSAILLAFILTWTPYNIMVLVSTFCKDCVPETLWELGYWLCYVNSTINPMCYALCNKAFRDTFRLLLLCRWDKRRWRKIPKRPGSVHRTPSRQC

| Structure (SMILES) | activation | Potency |
| --- | --- | --- |
| CCCCCC[N+](=O)[O-] | 0.501% (inactive) | – |
| CC(C)c1c(CN(C)C(C)Cc2ccccc2)n(C)n(-c2ccccc2)c1=O (stereo not given) | -0.14% [at 35.3 µM] (inactive) | – |
| COP(=O)(OC)OC(Br)C(Cl)(Cl)Br (stereo not given) | – | inactive |
| ClC(Br)Br | -0.292% (inactive) | – |
| COc1c2c(cc3c1OCO3)CCN(C)C2 | 21.1% [at 35.3 µM] (inactive) | – |
| COC(=O)c1ccccc1S(=O)(=O)NC(=O)Nc1nc(C)nc(OC)n1 | 0.61% (inactive) | – |
| COC1=CC(=O)O[C@@H](/C=C/c2ccccc2)C1 | -1.11% (inactive) | – |
| O=S(=O)(O)C(F)(F)C(F)(F)C(F)(F)C(F)(F)F | 13.3% (inactive) | – |
| COc1cc(CCN)cc(OC)c1OC | -0.219% (inactive) | – |
| CCC(C(N)=O)N1CCCC1=O (stereo not given) | -0.311% [at 35.3 µM] (inactive) | – |
| CCC(C)c1cc(C(C)(C)C)cc(-n2nc3ccccc3n2)c1O (stereo not given) | 0.149% [at 35.3 µM] (inactive) | – |
| CC(C)C(=O)Cl | 0.108% (inactive) | – |
| COP(=O)(OC)O/C(C)=C/C(=O)N(C)C | 3.64% (inactive) | – |
| CC(=O)OC(c1ccccc1)C(Cl)(Cl)Cl (stereo not given) | -1.01% (inactive) | – |
| O=C(O)CBr | 2.86% (inactive) | – |
| CCOP(=S)(S)OCC | -0.689% (inactive) | – |
| Cc1cc(Cl)ccc1O[C@H](C)C(=O)O | -0.363% (inactive) | – |
| CCC(=O)C(CCN(C)C)(c1ccccc1)c1ccccc1 | -0.672% [at 35.3 µM] (inactive) | – |
| S=C(SSC(=S)N1CCCCC1)N1CCCCC1 | 5.25% [at 35.3 µM] (inactive) | – |
| ClC(Cl)=C(c1ccc(Cl)cc1)c1ccccc1Cl | -0.32% (inactive) | – |

| Structure (SMILES) | activation | Potency |
| --- | --- | --- |
| CCC[CH2][Sn]([CH2]CCC)([CH2]CCC)[O][Sn]([CH2]CCC)([CH2]CCC)[CH2]CCC | 7.77% [at 6.97 µM] (inactive) | – |
| O=[N+]([O-])c1cc(C(F)(F)F)cc([N+](=O)[O-])c1Cl | 6.55% (inactive) | – |
| COC(=O)c1cc(Oc2ccc(Cl)cc2Cl)ccc1[N+](=O)[O-] | 1.87% (inactive) | – |
| OC(Cn1cncn1)(c1ccc(F)cc1)c1ccccc1F (stereo not given) | 0.391% (inactive) | – |
| Clc1ccc(C2(Cn3cncn3)CC(Br)CO2)c(Cl)c1 (stereo not given) | 0.509% (inactive) | – |
| CCC(C)(C)C(=O)OC1=C(c2ccc(Cl)cc2Cl)C(=O)OC12CCCCC2 | -0.961% (inactive) | – |
| Clc1cc(Cl)c(-c2cc(Cl)c(Cl)cc2Cl)cc1Cl | 0.0292% [at 35.3 µM] (inactive) | – |
| O=C(O)[C@H](O)[C@@H](O)C(=O)O | -0.519% (inactive) | – |
| CNC(=O)Oc1cc(C)c(N(C)C)c(C)c1 | -0.454% (inactive) | – |
| ClC(Cl)C(Cl)(Cl)Cl | 0.185% (inactive) | – |
| N#Cc1c(Cl)cccc1Cl | -0.307% (inactive) | – |
| N#CC(C#N)=C(C#N)C#N | -0.207% (inactive) | – |
| Clc1ccccc1-c1ccccc1Cl | 4.18% (inactive) | – |
| O=C(c1ccccc1)C(Cl)Cl | -0.387% (inactive) | – |
| CCOP(=S)(OCC)Oc1cc(-c2ccccc2)on1 | -0.511% (inactive) | – |
| CN1CC[C@]23c4c5ccc(O)c4O[C@H]2[C@@H](O)C=C[C@H]3[C@H]1C5 | -0.318% (inactive) | – |
| C=CC(=O)OCCCCOC(=O)C=C | -0.18% (inactive) | – |
| CCOP(=S)(OCC)Oc1ccc(S(C)=O)cc1 (stereo not given) | -0.855% (inactive) | – |
| NNC(N)=O | -0.443% (inactive) | – |
| CCOP(=S)(OCC)Oc1cc(C)nc(N(CC)CC)n1 | 3.39% (inactive) | – |
